Pf growth 48h – Primary qHTS for delayed death inhibitors of the malarial parasite plastid, 48 hour incubation | 310,000 tested, 5.9% active | Potency, µM (doses to about 28.7 µM), inactives show at the top dose activity change, negative = inhibition, hits mostly inhibitors | P. falciparum luciferase growth in erythrocytes, 48 h | AID 504832, 2011; further: potency means the concentration at half of the fitted maximal effect; on the % scale 0 is the no-effect control and ±100 the full control effect
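A one-generation exposure of luciferase-tagged malaria parasites in RPMI 1640/Albumax erythrocyte culture, 37 C and 5% CO2. Inhibition is inferred from decreased luminescence after adding detection reagent.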
Shiga toxin inh – A qHTS for Small Molecule Inhibitors of Shiga Toxin | Vero cells, Shiga toxin protein synthesis inhibition reporter | inhibition, % at 38.7 µM | 290,000 tested, 9.2% active | AID 2315, 2010; in the data active means inhibition mostly above about 28%, no sharp cut-off; inactive means mostly below about 43%; further: 0% is about no effect
HCMV inh – qHTS Assay for inhibitors of the human cytomegalovirus (HCMV). 410,000 tested, 4.5% active. activity change, negative = inhibition, % at 57.5 µM. HFF cells, HCMV-luciferase reporter, 72 h; hits give low values; in the data active means activity change below about -60%; inconclusive means no clear call, values can overlap the other calls; inactive means above about -39%; further: on the % scale 0 is the no-effect control and ±100 the full control effect
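Human foreskin fibroblasts infected with luciferase-reporter HCMV at MOI 1 PFU/cell, compounds at two doses. Luciferase measured 72 h post infection; normalized to buffer-only basal and Salinomycin (10uM) controls.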
Pf growth 96h – Primary qHTS for delayed death inhibitors of the malarial parasite plastid, 96 hour incubation | P. falciparum luciferase reporter growth, 96 h | Potency, µM (series often up to 28.7 µM), for the others: at the top dose activity change, negative = inhibition, actives largely listed as inhibitors | 320,000 tested, 6.9% active; further: potency means the concentration at half of the fitted maximal effect; on the % scale 0 is the no-effect control and ±100 the full control effect
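Two parasite generations (96 h, 37 C, 5% CO2) of compound exposure in infected erythrocytes (0.05% parasitemia, 2% hematocrit). Luciferase-reporter P. falciparum; decreased luminescence indicates inhibited growth, aimed at apicoplast-acting delayed death.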
CHX counter – Cycloheximide Counterscreen for Small Molecule Inhibitors of Shiga Toxin. AID 2314, 2010. max response, %. 300,000 tested, 12% active. cell reporter, cycloheximide protein synthesis inhibition counterscreen; in the data active means max response mostly above about 13%, no sharp cut-off; inactive means mostly below about 14%; further: read at 38.3 µM for the half of the compounds with a filed dose; 0% is about no effect
Active calls of the source: *; ? = inconclusive; . = no result given; [ ] = dose if it differs, or a comment. Only some compounds are listed: those with a hit (about 20% of all), similar ones and a draw of the others. Unless noted, the call rests on the fitted dose curve; in most records, active means well fitted inhibition curve with a large enough effect; inconclusive means small, poorly fitted or top-dose-only effect, or another doubt; inactive means no such curve, though single readings can be large or run the other way.

SMILES	Pf growth 48h	Shiga toxin inh	HCMV inh	Pf growth 96h	CHX counter
CC(CNC(=O)COc1ccccc1)OC(=O)Nc1cccc(Cl)c1 (stereo not drawn)	-0.7%	7.7	62.0	?	1.0
CC(C)(C)C(=O)NC(=S)Nc1ccc(Cc2ccncc2)cc1	-13.3%	-8.9	-32.4	?	-0.4
CC(C)(Oc1ccc(Cl)cc1)C(=O)O/N=C(\N)c1ccncc1	?	-5.9	?	127.2%	1.8
O=C(c1cnc(Cc2c[nH]c3ccccc23)c(I)c1)N1CCOCC1	.	.	-1.6	.	.
CC(C)(C)C(=O)NC(=S)Nc1ccc(F)cc1	41.9%	87.2*	8.6	?	30.9*
CNC(=S)Nc1cccc(C(=O)O)c1	14.1%	-5.8	35.2	-39.2%[5.75 µM]	-1.0
CCOC(=O)C1CC2=C(CCCC2=O)NC1=O (stereo not drawn)	.	.	-7.6	.	.
O=C(NC(=S)Nc1ccc(Cc2ccncc2)cc1)c1ccc(F)cc1	?	27.4	?	78.6%	18.0*
CCc1nnc(NC(=O)CCC(=O)N2CCN(S(=O)(=O)c3ccc(OC)cc3)CC2)s1	1.7%	-19.7	-2.7	-2.0%	-3.7
O=C(NC(=S)Nc1c(F)cc(F)cc1Br)c1ccc2c(c1)OCCO2	15.9%	83.8*	-33.2	25.6%	27.9*
Cc1cccc(N2C(=O)CSC23C(=O)N(CC(=O)NCCc2ccccc2)c2ccccc23)c1 (stereo not drawn)	.	.	3.1	.	.
C=CCn1c(SCC(=O)OC)nc2sc3c(c2c1=O)CCN(C)C3	?	-5.5	.	8.4%	-2.4
O=C(O)CSc1nc2sc3c(c2c(=O)n1Cc1ccccc1)CCCCC3	55.2%	39.9*	?	43.3%	26.4*
CCn1c2c(c(=O)n3ncc(C(=O)Nc4cc(Cl)ccc4C)c13)CN(Cc1ccc(OC)cc1)CC2	.	.	11.9	.	.
CC(C)(C)C1CCc2c(sc3nc(SCC(=O)O)nc(N)c23)C1 (stereo not drawn)	31.2%	34.4	13.9	14.0%	15.8*
O=C(Nc1ccc2c(c1)OCO2)C1CC(c2ccccc2Cl)=NO1 (stereo not drawn)	95.7%	48.1*	19.2	3.5%	19.9
O=S1(=O)CCOC[C@H](c2ccccc2)N1Cc1cccc(Cl)c1	15.9%	-1.2	-79.8*	37.9%	-1.6
CC(=O)Nc1ccc(C(=O)OCC(=O)NCc2ccccc2)cc1	-11.7%	2.3	-24.7	-8.7%[5.75 µM]	5.5
C=CCn1c(SCC(=O)NCC)nc2sc3c(c2c1=O)CCC3	7.38µM*	-4.0	91.3	?	-4.6
O=C(NCCC(c1ccccc1)c1ccccc1)c1cnc2sccn2c1=O	-6.4%	-4.5	-22.2	26.3%	-3.4
COCCCNC(=O)CCCn1c(=O)c2ccccc2n(CC(=O)Nc2ccc(C)cc2Cl)c1=O	.	.	-19.4	.	.
COC(=O)C1=C(c2ccc(Cl)c(C(F)(F)F)c2)C[C@@H]2CC[C@H]1N2C(=O)NCC1CC1	11.7µM*	.	-23.2	6.57µM*	.
C=CCn1c(SCC(=O)N(CC)C2CCS(=O)(=O)C2)nc2cc(C(=O)O)ccc2c1=O (stereo not drawn)	-17.5%	.	-39.3	8.6%	.
N#Cc1ccc(Cl)cc1NC(=O)COC(=O)[C@H](CCC(N)=O)NC(=O)c1ccc(F)cc1	6.2%	5.9	71.5	33.2%	-3.9
Cc1ccc(C)c(OCCn2c(=O)c3c(ncn3C3CCCC3)n(Cc3ccccc3)c2=O)c1	11.7µM*	-2.7	-10.5	2.62µM*	-1.2
SMILES	Pf growth 48h	Shiga toxin inh	HCMV inh	Pf growth 96h	CHX counter
CCCCn1c(=O)n(CC(O)c2ccccc2)c(=O)c2c1ncn2C1CCCC1 (stereo not drawn)	2.94µM*	-14.7	?	?	3.9
O=C(Nc1cc(Br)ccc1O)C1CC(c2ccccc2Cl)=NO1 (stereo not drawn)	-9.8%	-2.2	-23.5	?	-2.4
CC(=O)Nc1ccc(NC(=S)Nc2ccc(F)cc2)cc1	4.5%	19.8	-31.7	?	-0.6
COC(=O)CSc1nc(N)c2c3c(sc2n1)CCCC3	7.2%	46.1	14.1	29.2%	16.0*
Nn1c(Nc2ccccc2)nc2sc3c(c2c1=O)CCC3	52.3%	85.6*	-32.3	30.8%	26.1*
COc1ccc(Cl)cc1C(=O)O/N=C(\N)c1ccc(Cl)cc1	-26.2%	5.6	83.6	?	8.2
CC1=C(C(=O)N(C)C)CC(CC(=O)NCCCCc2ccccc2)C(=O)N1CCCN1CCCC1=O (stereo not drawn)	.	.	-37.0	.	.
CSc1cccc(NC(=S)NC(=O)c2cccnc2)c1	6.1%	11.9	-11.9	?	10.5
CCc1ccc(NC(=O)CCc2c(C)nc3nc(-c4cc(OC)cc(OC)c4)nn3c2C)cc1	.	.	-10.3	.	.
COC(=O)C1=C(c2ccc(Cl)c(C(F)(F)F)c2)C[C@@H]2CC[C@H]1N2C(=O)NCc1cc(C)oc1C(F)(F)F	7.38µM*	.	-11.4	?	.
CCc1cccc(CC)c1NC(=O)CN1CC(C)SC1=NC1CCCCC1 (stereo not drawn)	?	-4.1	-63.1*	?	-2.5
CC(=O)NS(=O)(=O)c1ccc(NC(=S)NC(=O)COc2ccccc2C)cc1	13.9%	-4.2	62.9	20.5%	-3.9
CC(=O)Nc1ccc(CN2CCn3c(nnc3C(=O)NCC3CC3)C2)cc1	.	.	2.6	.	.
CCOC(=O)c1cc(C)sc1NC(=O)CSc1nnnn1C	-13.0%	-11.4	-15.5	1.65µM*	-2.0
COc1ccc(NC(=S)NC(=O)c2ccc3c(c2)OCCO3)cc1	.	.	-21.6	.	.
COc1cccc2c1O/C(=N\O)C(C(=O)Nc1cccc(Br)c1)C2 (stereo not drawn)	-20.7%[0.00184 µM]	79.6*	60.6	18.2%	33.1*
COc1cccc2c1O/C(=N\O)C(C(=O)Nc1ccc(C)cc1)C2 (stereo not drawn)	13.7%	22.4	-60.1*	-17.8%	13.4*
CS(=O)(=O)N1CCN(c2ccc(NC(=S)NC(=O)c3ccc4c(c3)OCO4)cc2)CC1	-9.5%	-12.0	-38.8	?	-2.0
C=C(C)C(=O)OCC(=O)NCc1ccccc1	-2.0%	114.2*	-14.8	?	35.7*
O=C(O)c1cccc(NC(=S)NC(=O)c2ccncc2)c1	32.0%	7.9	-17.9	9.28µM*	9.6
Cc1ccc(NC(=O)Nc2cccc(Cl)c2)c(C(=O)O)c1	39.1%	56.3	?	12.2%	23.9*
COc1ccc2c(CCNC(=O)c3ccco3)c[nH]c2c1	38.6%	62.9*	-35.1	8.6%	49.1*
COc1ccc2[nH]cc(CCNC(=O)Cc3c(F)cccc3Cl)c2c1	?	13.2	-16.4	?	7.3
CCn1c(SCC(=O)NCCc2ccccc2)nc2sc3c(c2c1=O)CCN(C)C3	1.65µM*	-8.5	13.4	0.37µM*	-1.9
COc1ccc(C(C(=O)Nc2ccc(C(C)C)cc2)N(Cc2ccco2)C(=O)CC2NC(=O)NC2=O)cc1 (stereo not drawn)	1.47µM*	-3.6	-39.7	?	8.3
SMILES	Pf growth 48h	Shiga toxin inh	HCMV inh	Pf growth 96h	CHX counter
CCOc1ccccc1NC(=O)COc1coc(CN2CCc3ccccc3C2)cc1=O	-14.6%	.	-10.2	13.1µM*	.
CC(C)(C)CNC(=O)C1(C)CCN1C(=O)Cc1ccc(-c2ccccc2)cc1 (stereo not drawn)	.	.	-33.6	.	.
Cc1ccc(Cn2ccn(Cc3ccccc3F)c(=O)c2=O)cc1	.	.	-9.7	.	.
CCCNC(=O)N1[C@H]2CC[C@@H]1C(C(=O)OC)=C(c1ccc(Cl)c(C(F)(F)F)c1)C2	?	.	-20.9	?	.
O=C(NC(=S)Nc1ccc(CN2CCOCC2)cc1)c1ccc2c(c1)OCCO2	-18.8%	87.8*	11.6	-19.0%	30.9*
Cc1cccc(NC(=S)NCCc2ccccc2)c1C	?	10.2	-17.6	?	7.2
